# In the library only some 21% were active in any assay of this set; here they are far more common.
# NS1 inh = qHTS Assay for Inhibitors of Influenza NS1 Protein Function; Potency, µM (titrated, usually from 46.1 µM); hit rate 0.4% among 270,000; calls by dose curve; also: actives are rising curves; nearly all actives have a fitted effect of over 50% in size
#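 A cell-based growth assay was used: compounds that relieve NS1-induced slow growth of budding yeast raise OD600. Assay medium was yeast nitrogen base with ammonium sulphate and -URA supplement, pH 6.0, with 2% galactose.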
# CHX counter = Cycloheximide Counterscreen for Small Molecule Inhibitors of Shiga Toxin. hit rate 12% among 300,000. max response, %. cell reporter, cycloheximide protein synthesis inhibition counterscreen; in the data active = max response mostly above about 13%, no sharp cut-off; inactive = mostly below about 14%; also: read at 38.3 µM for the half of the compounds with a filed dose
# Pf growth 96h = Primary qHTS for delayed death inhibitors of the malarial parasite plastid, 96 hour incubation; P. falciparum luciferase reporter growth, 96 h; Potency, µM (highest dose often 28.7 µM), actives largely listed as inhibitors; hit rate 6.9% among 320,000; AID 504834, 2011
#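 Parasite growth measured via integrated firefly luciferase reporter in P. falciparum. Infected erythrocytes at 2% hematocrit, 0.05% parasitemia final were treated 96 hours at 37 C under 5% CO2, and luminescence was read.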
# Shiga inhibitor = A qHTS for Small Molecule Inhibitors of Shiga Toxin; Vero cells, Shiga toxin protein synthesis inhibition reporter; inhibition, % at 38.7 µM; hit rate 9.2% among 290,000; AID 2315, 2010; in the data active = inhibition mostly above about 28%, no sharp cut-off; inactive = mostly below about 43%
# Pf growth 48h = Primary qHTS for delayed death inhibitors of the malarial parasite plastid, 48 hour incubation; P. falciparum luciferase growth in erythrocytes, 48 h; Potency, µM (series often up to 28.7 µM), most hits filed as inhibitors; hit rate 5.9% among 310,000; AID 504832, 2011
#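 Growth was read as firefly luciferase luminescence after a 48 h, 37 C, 5% CO2 exposure of compounds to reporter-bearing P. falciparum cultures (0.1% parasitemia, 2% hematocrit final) in Albumax-supplemented RPMI 1640.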
# Giardia FBPA inh = qHTS Assay for Inhibitors of Fructose-1,6-bisphosphate Aldolase from Giardia Lamblia. purified Giardia FBPA. hit rate 0.71% among 290,000. Potency, µM (series often up to 59.6 µM), hits mostly inhibitors; also: nearly all actives have a fitted effect of over 55% in size
# Target sequence (A8B2U2 whole entry, looked up): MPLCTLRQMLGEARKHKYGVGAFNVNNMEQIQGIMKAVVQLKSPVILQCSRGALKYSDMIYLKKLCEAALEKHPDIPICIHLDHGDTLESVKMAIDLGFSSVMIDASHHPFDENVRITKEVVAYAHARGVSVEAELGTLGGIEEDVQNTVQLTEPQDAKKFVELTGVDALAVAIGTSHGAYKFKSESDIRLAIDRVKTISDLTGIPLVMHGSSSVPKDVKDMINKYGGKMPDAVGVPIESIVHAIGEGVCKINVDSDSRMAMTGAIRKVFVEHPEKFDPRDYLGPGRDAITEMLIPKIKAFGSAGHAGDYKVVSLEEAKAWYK
#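 40 nM FBPA preincubated 10 min at RT with compound (up to 57.5 uM final), then substrate plus GAPDH/TPI/NAD/arsenate coupling and diaphorase/resazurin added. Fluorescence read after 20 min at RT, 525/598 nm.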
# Hits are given with their value; . = inactive; ? = inconclusive; / = not tested or not shown; [ ] = remark or other dose. Unless noted, calls follow the shape of the dose curve; as a rule, active = well fitted curve in the direction sought with a large enough effect; inconclusive = small, poorly fitted or top-dose-only effect, or another doubt; inactive = no such curve, though single readings can be large; an effect the other way counts as inactive or inconclusive.
SMILES,NS1 inh,CHX counter,Pf growth 96h,Shiga inhibitor,Pf growth 48h,Giardia FBPA inh
C=CCNC(=O)/C(=C/c1cn(-c2ccccc2)nc1-c1cccc([N+](=O)[O-])c1)NC(=O)c1ccccc1,.,.,4.15µM,.,?,.
CS(=O)(=O)c1nc(-c2cccs2)cc(C(F)(F)F)n1,.,.,13.1µM,.,.,.
CC(C)Cc1nc2oc3c(NCC(C)O)ncnc3c2c2c1CCCC2 (centres undefined),.,.,.,.,?,.
N#CCC(=O)N/N=C/c1ccc(Sc2nc3ccccc3s2)o1,.,.,.,.,.,.
Cc1ccc(C(=O)Nc2nc(-c3ccc([N+](=O)[O-])cc3)cs2)o1,.,.,?,.,.,.
Cc1cc(Cl)ccc1C(=O)C1CCCN(C(=O)c2cncs2)C1 (centres undefined),.,.,.,.,.,.
C/C(=N\Nc1ccc2nncn2n1)c1ccc(Br)s1,.,.,.,.,.,.
Cc1sc2ncnc(Sc3ccccc3C(=O)Nc3ccc(C#N)cc3)c2c1C,.,.,?,.,10.4µM,.
COc1ccc(N2CCN(C(=O)CC3NC4CCCCC4NC3=O)CC2)cc1 (centres undefined),.,.,12µM,.,.,.
O=c1oc2ccccc2c2c1ncn2-c1ccccc1,.,.,.,.,.,.
CC(=O)N[C@H]1CSSC[C@@H](C(=O)N2CCC[C@H]2C(=O)N2CCC[C@H]2C(=O)N[C@@H](CCCCN)C(=O)N[C@@H](CC(=O)O)C(N)=O)NC(=O)CNC(=O)[C@H](Cc2c[nH]c3ccccc23)NC(=O)[C@H](CCCNC(=N)N)NC(=O)[C@@H](Cc2ccc(Cl)c(Cl)c2)NC(=O)[C@H](Cc2cnc[nH]2)NC(=O)[C@H](CCC(=O)O)NC1=O,/,.,/,.,/,.
CCN(CC)CCN1C(=O)c2ccccc2NC1c1ccc(Br)cc1 (centres undefined),/,.,13.1µM,.,1.04µM,.
Cc1cccc(-c2noc(CCc3ccccc3)n2)c1,.,40,.,81,/,.
NC(=O)[C@@H]1CCCN1Cc1nc(-c2ccc(C(F)(F)F)cc2)no1,.,16,?,.,.,.
Cc1cc2c(nc1C)CCCN2C[C@H](C)O/N=C1/[C@H]2O[C@@H]2[C@@H](O)[C@H]2[C@H]1CCn1c(=O)n(-c3ccccc3)c(=O)n12,/,/,/,/,/,.[12.9 µM]
COc1ccc(-c2cc3ccccc3c(=O)o2)cc1,/,/,/,/,/,.
Cn1cnnc1SCC(=O)Nc1ccc(N2CCCCC2)cc1,/,/,.,/,.,/
C=CCN(c1ccccc1)S(=O)(=O)c1cccc(C(=O)N2CCCC2)c1,/,/,.,/,?,/
O=C(O)C(F)(F)C(F)(F)C(F)(F)C(F)(F)C(=O)O,.,/,/,/,/,/
COc1ccc(/C=C/C(=O)Oc2ccc(C)c(C)c2)cc1OC,/,.,.,.,?,.
COC(=O)c1ccc(CO/N=C2\CCCc3nonc32)cc1,/,44,.,.,.,.
O=c1cc(-c2ccccc2Cl)oc2ccc([N+](=O)[O-])c(O)c12,.,.,?,.,.,.
CC(OC(=O)Cn1[nH]c(=O)c2ccccc2c1=O)C(=O)Nc1cccc(Cl)c1 (centres undefined),/,/,.,/,.,/
Cc1ccccc1CNCCCSc1ncccn1,.,.,.,.,.,.
Cn1c(C(=O)O)c(C=O)c2ccccc21,/,.,10µM,.,.,.
SMILES,NS1 inh,CHX counter,Pf growth 96h,Shiga inhibitor,Pf growth 48h,Giardia FBPA inh
CC(=O)N1CC2(CC(=O)OC(C)C)CN(C(C)=O)CC(CC(=O)OC(C)C)(C1)C2=O,.,.,12µM,.,.,.
COc1ccc(Nc2cc(C)nc(NCc3ccccc3)n2)cc1,.,.,1.7µM,.,0.47µM,.
CC(Cc1cccs1)NC(=S)Nc1ccc(F)cc1 (centres undefined),.,10,.,51,.,.
CN1C2Cc3c(n(C)c4ccccc34)C1CC=C2CO (centres undefined),/,/,.,/,.,/
Cc1cccc(C)c1NC(=S)N/N=C/c1ccc(OCCC(C)C)cc1,.,.,3.3µM,.,/,.
CCC(C(=O)Nc1ccc2c(c1)OCCO2)n1nnc2ccccc2c1=O (centres undefined),.,59,.,66,.,/
CCC1CCCCN1CCCNC(=O)c1ccc(CS(=O)(=O)c2ccccc2C)o1 (centres undefined),.,.,.,.,.,.
Cc1cc(N)n(-c2ccc3ccccc3c2)n1,.,18,.,43,.,.
CCN1CCN(C(=O)C(=O)c2cn(CC(=O)N3CCCC3)c3ccccc23)CC1,.,.,?,.,.,/
O=C(CSc1ccccn1)Nc1cccc(S(=O)(=O)N2CCCC2)c1,/,/,?,/,.,/
Cc1nc(N2CCN(c3ccccn3)CC2)c2c(C)c(C(=O)N3CCN(c4ccccc4F)CC3)sc2n1,.,.,.,.,8.3µM,/
O=C(NCc1ccco1)c1cc(-c2cccs2)nc2ccccc12,.,13.4,18.5µM,.,?,.
CNS(=O)(=O)c1cccc(C(=O)OCc2csc(-c3ccccc3)n2)c1,.,32.8,.,62.5,.,.
N#Cc1ccccc1Cn1cc(/C=C/[N+](=O)[O-])c2ccccc21,.,.,.,.,9.28µM,.
CCCc1cc2c(cc1NC(=O)c1ccc(C(C)(C)C)cc1)OCO2,.,22,.,29,?,.
COc1ccc(NC(=S)NC(C)Cc2cccs2)cc1 (centres undefined),/,29,.,68,.,.
O=C(CCl)Nc1ccc2c(c1)OCO2,/,33.8,14.7µM,.,?,.
Cc1nn(-c2ccccc2Cl)c(Cl)c1/C=N/Nc1nc2ccccc2s1,.,104,.,170,?,.
CN(c1ccc(C(=O)Nc2cccc(O)c2)cc1)S(=O)(=O)c1ccccc1,.,19,.,.,.,.
COc1ccc(-c2nnc(SCC(=O)Nc3nncs3)o2)cc1,/,.,.,.,.,.
O=C(N/N=C/c1ccc(OCc2ccccc2)cc1)c1ccco1,.,35.9,3.7µM,55.4,1.85µM,.
COC(=O)CC(N)c1ccc(OC)c2ccccc12 (centres undefined),.,.,.,.,/,.
Cc1cc2nc(C)n(CCCN)c2cc1C,.,.,.,.,?,.
O=C(COC(=O)C1CC2C=CC1C2)Nc1ccccc1F (centres undefined),.,38,.,72,.,.
O=C(Cc1c(F)cccc1Cl)Nc1ccccc1C(=O)N1CCCCC1,/,/,.,/,.,/
SMILES,NS1 inh,CHX counter,Pf growth 96h,Shiga inhibitor,Pf growth 48h,Giardia FBPA inh
O=C(NCCN1CCOCC1)c1sc2ccccc2c1Cl,.,23,?,.,.,.
Cc1nc2ccccn2c1C(=O)NC1CCCc2ccccc21 (centres undefined),.,.,?,.,9.28µM,.
Cc1cc(NS(=O)(=O)c2ccc(NC(=O)/C=C/c3ccccc3Cl)cc2)no1,.,.,.,.,.,.
CCN(CC)S(=O)(=O)c1cccc(NC(=O)COC(=O)C2CC3C=CC2C3)c1 (centres undefined),.,.,?,.,?,.
Cc1ccc(-c2nc(NC(=O)CSc3ccc4ccccc4n3)ns2)cc1,.,.,?,.,.,.
CN1CCNC(=O)C1CC(=O)NCCc1ccccc1F (centres undefined),.,.,13.1µM,.,.,.
CCCCCCCCC1=NCCc2c1[nH]c1ccccc21,.,.,?,.,.[0.00184 µM],.
O=C(NCCO)c1nc2ccccc2s1,.,.,.,37,.,.
Cc1cccc(C)c1NC(=O)C1CCCN1S(=O)(=O)c1ccc2c(c1)n(C)c(=O)c(=O)n2C (centres undefined),.,.,?,.,.,.
